Most compounds without a hit are left out; they make up all but 1.1% or so of the library.
NCOA2 inhibitor: human SRC2 (NCOA2) inhibition; Q15596; HEK293 GAL4-SRC2 luciferase reporter, luminescence; inhibition, % at 9 µM; 370,000 tested, 0.17% active; AID 651957;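 active means inhibition above the mean inhibition of all tested compounds plus 3 SD, set per campaign, cut at about 52% in these data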;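 further: 0% = DMSO treated cells and 100% = cells given Gossypol at 36 µM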
Gli-Sufu antag: Gli-Sufu pathway antagonism; Sufu-KO-LIGHT fibroblasts, Gli luciferase reporter luminescence; inhibition, % at 5 µM; 340,000 tested, 0.74% active;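 active means inhibition above about 55%, limit read from the data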;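 further: 0% = DMSO-treated cells and 100% = wells with medium but no cells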
LRH-1 inv ag: NR5A2 inverse agonism in reporter assay; HEK293T StAR-luciferase reporter, LRH-1 transfected, 24 h; inhibition, % at 3.6 µM; 360,000 tested, 0.13% active; AID 602396;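 active means inhibition above the mean inhibition of all tested compounds plus 3 SD, cut at about 73% in these data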;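 further: 0% = DMSO wells and 100% = reporter-only cells lacking LRH-1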
NCOA3 inh: inhibits human SRC3 coactivator; Q9Y6Q9; 360,000 tested, 0.17% active; AID 588352; inhibition, % at 3.6 µM; HEK293 GAL4-SRC3 luciferase reporter, luminescence;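 active means inhibition above a per-campaign cutoff, the mean of all compounds plus 3 SD, cut at about 60% in these data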;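 further: 0% = DMSO-treated cells and 100% = gossypol-treated cells at 36 µM; higher means less SRC3-driven luciferase light from the GAL4 reporter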
Target sequence (Q9Y6Q9 whole entry, looked up, the tested form may be a part): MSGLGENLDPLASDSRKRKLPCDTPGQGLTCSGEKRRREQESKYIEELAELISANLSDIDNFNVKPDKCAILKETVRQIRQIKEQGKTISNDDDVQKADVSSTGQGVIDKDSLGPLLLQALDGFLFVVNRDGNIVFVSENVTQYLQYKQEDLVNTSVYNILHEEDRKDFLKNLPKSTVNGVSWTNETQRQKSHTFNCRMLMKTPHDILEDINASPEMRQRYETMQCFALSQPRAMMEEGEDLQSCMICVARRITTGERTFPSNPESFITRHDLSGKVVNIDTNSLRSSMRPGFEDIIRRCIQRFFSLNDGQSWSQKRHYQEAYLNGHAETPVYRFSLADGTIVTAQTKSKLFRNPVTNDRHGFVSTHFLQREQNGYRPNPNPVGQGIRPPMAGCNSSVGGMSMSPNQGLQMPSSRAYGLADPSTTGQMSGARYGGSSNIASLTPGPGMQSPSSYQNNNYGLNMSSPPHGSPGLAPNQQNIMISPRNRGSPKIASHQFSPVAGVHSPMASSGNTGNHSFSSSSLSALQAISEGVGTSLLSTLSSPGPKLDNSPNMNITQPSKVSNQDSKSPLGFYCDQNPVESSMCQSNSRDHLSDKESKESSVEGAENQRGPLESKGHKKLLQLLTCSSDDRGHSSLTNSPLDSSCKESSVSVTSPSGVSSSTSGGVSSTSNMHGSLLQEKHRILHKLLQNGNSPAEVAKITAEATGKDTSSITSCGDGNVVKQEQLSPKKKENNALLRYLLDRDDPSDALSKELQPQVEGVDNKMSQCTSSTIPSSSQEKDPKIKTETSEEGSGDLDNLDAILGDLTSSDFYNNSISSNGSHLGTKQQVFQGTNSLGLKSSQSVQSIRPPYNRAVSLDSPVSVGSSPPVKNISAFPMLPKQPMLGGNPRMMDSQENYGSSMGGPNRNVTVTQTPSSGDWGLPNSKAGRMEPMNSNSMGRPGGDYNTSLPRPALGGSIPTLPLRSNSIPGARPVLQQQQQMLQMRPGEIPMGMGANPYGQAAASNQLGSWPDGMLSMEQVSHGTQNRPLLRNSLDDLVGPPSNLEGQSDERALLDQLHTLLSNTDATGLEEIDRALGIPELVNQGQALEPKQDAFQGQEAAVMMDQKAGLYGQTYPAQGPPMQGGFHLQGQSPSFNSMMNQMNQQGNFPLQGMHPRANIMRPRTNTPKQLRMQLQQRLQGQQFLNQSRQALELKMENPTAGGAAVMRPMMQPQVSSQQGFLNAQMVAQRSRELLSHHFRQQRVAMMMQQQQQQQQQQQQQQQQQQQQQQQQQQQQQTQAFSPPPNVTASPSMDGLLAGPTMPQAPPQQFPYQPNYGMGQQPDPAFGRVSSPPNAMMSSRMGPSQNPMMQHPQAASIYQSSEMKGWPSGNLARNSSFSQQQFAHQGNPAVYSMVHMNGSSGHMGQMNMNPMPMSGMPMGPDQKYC
Shn3 inh set2: inhibitors of Schnurri-3 3'UTR reporter in osteoblasts; Clone20 osteoblast Shn3 3'UTR firefly luciferase, 24 h; inhibition, % at 12.5 µM; 360,000 tested, 0.52% active; AID 588674;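 active means mean inhibition of at least 75% with every replicate also reaching 75%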;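 further: 0% = median of neutral control wells and 100% = pilot-screen positive control compound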
SRC1 inh: inhibits human SRC1 coactivator; 360,000 tested, 0.12% active; Q15788; AID 588354; inhibition, % at 3.6 µM; HEK293 GAL4-SRC1 luciferase reporter, luminescence;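 active means inhibition above the campaign mean plus 3 SD, with each screening campaign given its own cutoff, cut at about 60% in these data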;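 further: 0% = DMSO treated cells and 100% = gossypol at 36 µM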
Gli antag conf: confirmation of Gli-SUFU pathway antagonists; shares compounds with Gli-Sufu antag; Sufu-KO-LIGHT cells, Gli luciferase reporter, luminescence; inhibition, % at 5 µM; 2,500 tested, 40% active; AID 602428;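 active means mean inhibition at 5 µM reaching about 45%, limit read from the data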;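 further: plate controls were DMSO-treated cells for no effect and wells lacking cells for full effect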
SufuKO cytotox: cytotoxicity counter-screen for Gli-SUFU antagonists. shares compounds with Gli-Sufu antag. Sufu-KO-LIGHT cells cytotoxicity, ATP luminescence. cytotoxicity, % at 5 µM. 2,500 tested, 32% active. AID 651994;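 active means mean cytotoxicity at 5 µM above about 25%, limit read from the data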;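 further: cells exposed to compound overnight for roughly 16 to 18 hours; plate controls were DMSO wells with cells for no effect and medium without cells for full effect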
Wnt3a counter: Wnt3a reporter inhibition counter-screen; inhibition, % at 6.25 µM; shares compounds with Gli-Sufu antag; Wnt-LIGHT cells, Wnt3a-driven luciferase reporter, luminescence; 2,500 tested, 20% active;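 active means mean inhibition above about 25%, limit read from the data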
The depositor's hits bear a star; x = no result shown.

SMILES | NCOA2 inhibitor | Gli-Sufu antag | LRH-1 inv ag | NCOA3 inh | Shn3 inh set2 | SRC1 inh | others
C=C1C(=O)OC2CC3(C)OC3CCC(C)=CC(OC(C)=O)C12 (configuration not stated) | 25.7 | 12.6 | -9.4 | -50.7 | 2.3 | -14.7
CCC(=O)O[C@H]1CC[C@H]2[C@@H]3CCC4=CC(=O)CC[C@]4(C)[C@H]3CC[C@]12C | -7.0 | 8.8 | 2.2 | 11.5 | 13.0 | -32.6
CC(NCc1cccc(Cl)c1Cl)C(O)c1ccccc1 (configuration not stated) | -9.9 | 96.8* | 14.6 | 5.7 | -8.8 | -2.2 | Gli antag conf=16.9;SufuKO cytotox=0.9;Wnt3a counter=-3.4
CC12CCC3C(CCC4(O)CC(O)CCC34C=O)C1(O)CCC2C1=CC(=O)OC1 (configuration not stated) | 37.3 | 3.6 | 96.5* | 65.3* | -20.6 | 65.0*
CC(C)(O)/C=C/C(=O)[C@](C)(O)C1[C@H](O)C[C@@]2(C)C3CC=C4C(C[C@H](O)[C@@H](O)C4(C)C)[C@]3(C)C(=O)C[C@]12C (some centres not stated) | x | 72.4* | 7.0 | 25.0 | 46.0 | -5.0
CC12CCC3C(CCC4(O)CC(O)CCC34C=NO)C1(O)CCC2C1=COC(=O)C1 (configuration not stated) | 42.5 | 8.4 | 99.0* | 88.9* | 10.5 | 86.5*
Cc1cc(/C=C2\C(=O)NC(=O)N(C)C2=O)c(C)n1-c1ccc2c(c1)OCO2 | -15.6 | 68.9* | 9.3 | 9.6 | -5.0 | -18.3 | Gli antag conf=23.1;SufuKO cytotox=-1.0;Wnt3a counter=-19.9
CC(=O)[C@H]1CCC2C3CC[C@H]4C[C@@H](O)CC[C@]4(C)C3CC[C@@]21C (some centres not stated) | -14.8 | 6.6 | 4.3 | -1.5 | 10.7 | -6.3
CCCC(=O)c1cc(CP(=O)(OCC)OCC)oc1C | -14.2 | -1.5 | -7.2 | 14.5 | -0.5 | 4.0
O=c1c2ccccc2nc(/C=C/c2ccccc2)n1-c1ccc(O)cc1 | 7.8 | -20.3 | 21.4 | 3.8 | 13.0 | -16.9
COC(=O)C[C@]1(C(=O)OC)CN(C#N)N(c2ccc(Cl)cc2)C12c1ccccc1-c1ccccc12 | 91.2* | 37.9 | 44.9 | 66.9* | 97.2* | 2.1
CN1C2CCC1/C(=C/c1ccccn1)C(=O)/C2=C\c1ccccn1 | 65.2* | 47.8 | 3.1 | 50.2 | 92.7* | -51.5
CN(C)c1ccc(-[n+]2c(-c3ccccc3)cc(-c3ccccc3)cc2-c2ccccc2)cc1 | -1.9 | 90.0* | 89.6* | 82.5* | 94.1* | 59.0
COC(=O)C1C(c2ccccc2)CC2CCC1N2C (configuration not stated) | -0.8 | x | x | x | x | x
O=C(CCn1nc(-c2ccc(Cl)cc2)ccc1=O)N1CCC2(CC1)OCCO2 | 20.4 | 5.2 | 22.5 | 1.7 | 8.8 | -0.4
CCCCCc1nc2c(c(=O)c3ccccc3n2C)c(=O)n1C1CCCCCC1 | -14.4 | 51.5 | -6.1 | -2.4 | 90.1* | 9.3 | Gli antag conf=36.5;SufuKO cytotox=23.9;Wnt3a counter=-7.0
CC(C)(C)n1nnnc1C(c1cccc2ccccc12)N1CCC2(CC1)C(=O)NCN2c1ccccc1 (configuration not stated) | 0.6 | x | 9.5 | 2.2 | 0.0 | 2.0
Cn1c(NN=O)nc2ccccc21 | -5.8 | 82.8* | 14.3 | 4.4 | 89.6* | 2.4 | Gli antag conf=37.0;SufuKO cytotox=23.0;Wnt3a counter=12.5
Cc1cccc(N2C(=O)NC(=O)/C(=C\c3cc(C)n(-c4sc5c(c4C#N)CCCC5)c3C)C2=O)c1C | 16.6 | 57.8* | -9.5 | -11.8 | 8.8 | 2.6 | Gli antag conf=50.0*;SufuKO cytotox=34.5*;Wnt3a counter=-30.9
CC(=O)N1c2ccccc2C(c2ccccc2)=NCC1C(=O)NC1CCCCC1 (configuration not stated) | 10.6 | x | x | x | x | x
c1ccc2c(c1)[nH]c1cnccc12 | -0.1 | -1.8 | -3.2 | 2.4 | 8.6 | 0.7
O=[N+]([O-])NC1=NCN(Cc2ccco2)CN1Cc1ccco1 | 2.2 | 90.9* | 1.0 | 19.5 | 15.8 | -29.5 | Gli antag conf=13.7;SufuKO cytotox=16.0;Wnt3a counter=-8.0
CCN1C[C@]2(COC)CC[C@H](OC)[C@@]34C1[C@]1(OCO[C@@]15C[C@H](OC)[C@H]1C[C@@H]3[C@@H]5[C@H]1OC)[C@@H](O)[C@H]24 | -4.1 | -6.4 | -3.4 | 7.0 | 89.1* | 8.8
C=CCN1CC[C@]23c4c5ccc(O)c4OC2C(=O)CC[C@@]3(O)[C@H]1C5 (some centres not stated) | -0.9 | x | x | x | x | x
Cc1ccccc1-n1c(/C=C/c2ccccn2)nc2ccccc2c1=O | 29.6 | 6.3 | 46.9 | -5.3 | 9.5 | 11.5
SMILES | NCOA2 inhibitor | Gli-Sufu antag | LRH-1 inv ag | NCOA3 inh | Shn3 inh set2 | SRC1 inh | others
CCN(CC)C(=O)c1ccc(NC(=O)CSc2nnnn2-c2cc(OC)ccc2OC)cc1 | 2.3 | 70.3* | 19.2 | 14.1 | 13.1 | -14.4 | Gli antag conf=23.1;SufuKO cytotox=6.7;Wnt3a counter=20.6
C[C@H]1O[C@@H](O[C@H]2[C@@H](O)C[C@H](O[C@H]3[C@@H](O)C[C@H](O[C@H]4CC[C@@]5(C)[C@H](CC[C@@H]6[C@@H]5CC[C@]5(C)[C@@H](C7=CC(=O)OC7)CC[C@]65O)C4)O[C@@H]3C)O[C@@H]2C)C[C@H](O)[C@@H]1O | x | 7.3 | x | x | x | x
CCOC(=O)[C@]12Cc3cc(C)ccc3[C@H]1N(C)C(=O)c1cc(OC)ccc12 | 8.6 | x | 5.3 | x | x | x
C[C@H](NC(=O)OCc1ccccc1)[P+](=O)O | -0.8 | x | x | x | x | x
CC(=O)NCC1=C(c2ccc(S(C)(=O)=O)cc2)C[C@@H]2CC[C@H]1N2CCOc1ccccc1 | -13.5 | x | x | x | x | x
CN(C)C(=S)SSC(=S)N(C)C | -30.9 | 68.0* | 19.9 | -0.6 | 55.3 | -43.0
COc1ccc(CN2Cc3cnnn3-c3ccccc3C2C#N)cc1 (configuration not stated) | 42.6 | -6.2 | 35.9 | 46.2 | -21.2 | 23.4
C[C@]12CCC3C(CC[C@H]4C[C@H](O)CC[C@]34C)C1CCC2=O (some centres not stated) | -8.0 | 4.5 | -12.6 | 6.5 | 85.7* | -16.3
O=C(NCCN1CCC2(CC1)C(=O)NCN2c1ccccc1)c1cccnc1Cl | -7.5 | x | x | x | x | x
N#CCC[C@@H]1CC[C@]2(CCCN(Cc3ccncc3)C2)O1 | 5.6 | x | x | x | x | x
CN1CCN(Cc2nc3ccccc3n2C)CC1 | -24.2 | 3.9 | -12.2 | -10.3 | 2.2 | -16.4
CCN(CC)C1=NC(=[N+](CC)CC)c2ccccc21 | 31.2 | 78.9* | 55.1 | 26.8 | 69.5 | 40.2 | Gli antag conf=80.1*;SufuKO cytotox=26.6*;Wnt3a counter=39.2*
C[C@H]1C[C@@H](C)C(=O)[C@@H]([C@H](O)CC2CC(=O)NC(=O)C2)C1 | 71.9* | 53.1 | 103.1* | 93.0* | 90.1* | 91.5*
Cn1nc(-c2ccc(OCC(=O)N3CCN(Cc4ccccc4)CC3)cc2)c2ccccc2c1=O | 14.2 | 49.2 | 37.6 | 7.9 | 89.0* | -3.3
CCCCCCn1c(=O)c(C(=O)Nc2cnccn2)c(O)c2ccccc21 | -35.9 | 78.5* | 8.7 | 4.9 | 12.6 | -13.0 | Gli antag conf=78.6*;SufuKO cytotox=-6.8;Wnt3a counter=29.8*

Assay outcomes: PubChem BioAssay, several laboratories
